Activity calls are given as the source filed them. The calls were made as follows: active = hit-call score of the fitted dose curve at least 0.9, where 1 is the maximum; inactive = score below 0.9.
Tests used:
Details in all cases: mRNA level, 48 h; actives raise or lower the signal
[1] = read-out: 3-Hydroxy-3-Methylglutaryl-CoA Synthase 2 (HMGCS2), HMGCS2 (gene 3158); experiment: LTEA_HepaRG_HMGCS2: Life Technologies and Expression Analysis (LTEA) Assay for 3-Hydroxy-3-Methylglutaryl-CoA Synthase 2 (HMGCS2) using HepaRG (AID 2283504)
How it was run: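 qRT-PCR read-out of HMGCS2 transcript, normalised to three housekeeping genes, in HepaRG cells after 48 h chemical exposure. Eight-point curves from 100 uM, half-log dilutions, 0.5% DMSO vehicle; gain or loss fitted relative to DMSO baseline.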

HGF (gene 3082) = experiment: LTEA_HepaRG_HGF: Life Technologies and Expression Analysis (LTEA) Assay for Hepatocyte Growth Facto (HGF) using HepaRG (AID 2283505)
How it was run: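 HepaRG, 48 h dosing, 8-pt half-log series from 100 uM in 0.5% DMSO, duplicates. Readout: TaqMan qRT-PCR of HGF mRNA, housekeeping-normalized; bidirectional curve fit vs DMSO baseline.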

[2] = read-out: Insulin Like Growth Factor 1 (IGF1), IGF1 (gene 3479); experiment: LTEA_HepaRG_IGF1: Life Technologies and Expression Analysis (LTEA) Assay for Insulin Like Growth Factor 1 (IGF1) using HepaRG (AID 2283506)
How it was run: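 HepaRG, plated 48 h, then switched to serum-free induction media; test chemical 8-pt half-log from 100 uM (0.5% DMSO), duplicate, 48 h. Lysis in RLT, TaqMan qRT-PCR, norm. ACTB/GAPDH/POLR2A. Bidirectional fit vs DMSO.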

[3] = read-out: Intercellular Adhesion Molecule 1 (ICAM1), ICAM1 (gene 3383); experiment: LTEA_HepaRG_ICAM1: Life Technologies and Expression Analysis (LTEA) Assay for Intercellular Adhesion Molecule 1 (ICAM1) using HepaRG (AID 2283507)
How it was run: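 HepaRG, 48 h exposure, 8-pt half-log series from 100 uM, 0.5% DMSO vehicle, duplicates. Readout: TaqMan qRT-PCR mRNA, housekeeping-normalized (ACTB/GAPDH/POLR2A). Bidirectional curve fit vs DMSO baseline.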

[4] = read-out: Insulin-like growth factor-binding protein 1 (IGFBP1), IGFBP1 (gene 3484); experiment: LTEA_HepaRG_IGFBP1: Life Technologies and Expression Analysis (LTEA) Assay for Insulin-like growth factor-binding protein 1 (IGFBP1) using HepaRG (AID 2283508)
How it was run: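 qRT-PCR mRNA read-out (TaqMan, Fluidigm array), normalised to three housekeeping genes; HepaRG cells, 48 h exposure, 8-pt half-log series from 100 uM, 0.5% DMSO vehicle; bidirectional curve fit vs DMSO baseline.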

[5] = read-out: Interleukin 6 (IL6), IL6 (gene 3569); experiment: LTEA_HepaRG_IL6: Life Technologies and Expression Analysis (LTEA) Assay for Interleukin 6 (IL6) using HepaRG (AID 2283509)
How it was run: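 HepaRG cells exposed in duplicate for 48 h to eight half-log concentrations, top 100 uM, in 0.5% DMSO serum-free induction medium. mRNA measured by qRT-PCR, normalized to ACTB, GAPDH and POLR2A. Bidirectional fit versus DMSO.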

[6] = read-out: Interleukin 6 Receptor (IL6R), IL6R (gene 3570); experiment: LTEA_HepaRG_IL6R: Life Technologies and Expression Analysis (LTEA) Assay for Interleukin 6 Receptor (IL6R) using HepaRG (AID 2283510);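 as to AC50: differentiated human HepaRG liver cells in serum-free induction medium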
How it was run: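 Readout is IL6R transcript level by TaqMan qRT-PCR, normalized to three housekeeping genes and fitted bidirectionally against 0.5% DMSO controls. Human HepaRG cells received chemicals for 48 h in serum-free induction medium, highest concentration 100 uM.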

[7] = read-out: Potassium channel subfamily K member 1 (KCNK1), KCNK1 (gene 3775); experiment: LTEA_HepaRG_KCNK1: Life Technologies and Expression Analysis (LTEA) Assay for Potassium channel subfamily K member 1 (KCNK1) using HepaRG (AID 2283511)
How it was run: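 Differentiated HepaRG cells, 48 h exposure in serum-free induction medium with 0.5% DMSO; 8 concentrations, half-log from 100 uM, duplicate. KCNK1 mRNA by qRT-PCR, normalized to ACTB, GAPDH, POLR2A; bidirectional fit vs DMSO.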

[8] = read-out: Keratin 19 (KRT19), KRT19 (gene 3880); experiment: LTEA_HepaRG_KRT19: Life Technologies and Expression Analysis (LTEA) Assay for Keratin 19 (KRT19) using HepaRG (AID 2283512)
How it was run: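 HepaRG, 48 h chemical exposure, 8-pt half-log CRC from 100 uM, 0.5% DMSO vehicle, duplicates. Readout: TaqMan qRT-PCR of KRT19 mRNA, housekeeping-normalized (ACTB/GAPDH/POLR2A). Bidirectional fit vs DMSO baseline.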

[9] = read-out: JUN Transcription Factor, JUN (gene 3725); experiment: LTEA_HepaRG_JUN: Life Technologies and Expression Analysis (LTEA) Assay for JUN Transcription Factor using HepaRG (AID 2283513)
How it was run: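 Cells plated 48 h, medium switched to serum-free induction medium, then dosed 48 h (100 uM top, half-log dilutions, 0.5% DMSO). RNA isolated; JUN measured by qRT-PCR against three housekeeping genes; gain or loss fitted relative to DMSO.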

Measured: AC50

C1=Cc2cccc3cccc1c23
inactive: [1] | HGF (gene 3082) | [2] | [3] | [4] | [5] | [6] | [7] | [8] | [9]

c1ccc2c(c1)oc1ccccc12
inactive: [1] | HGF (gene 3082) | [2] | [3] | [4] | [5] | [6] | [7] | [9]

ClCCOCCCl
inactive: [1] | HGF (gene 3082) | [2] | [3] | [4] | [5] | [6] | [7] | [8]

CCCCCOC(=O)c1ccccc1C(=O)OCCCCC
inactive: [1] | HGF (gene 3082) | [2] | [3] | [4] | [5] | [6] | [7] | [9]

C[C@]12C=CC3=C4CCC(=O)C=C4CC[C@H]3[C@@H]1CC[C@@H]2O
inactive: [1] | HGF (gene 3082) | [3] | [4] | [6] | [7] | [8] | [9]
active: [2] 55.6 µM | [5] 9.92 µM

ClC1=C(Cl)C2(Cl)C3C(Cl)C=CC3C1(Cl)C2(Cl)Cl (stereo not drawn)
active: [2] 5.6 µM
inactive: [1] | HGF (gene 3082) | [3] | [4] | [5] | [6] | [7] | [9]

Nc1ccc(Cc2ccc(N)cc2)cc1
inactive: [1] | HGF (gene 3082) | [2] | [3] | [4] | [5] | [6] | [7] | [8]

c1ccc2c(c1)-c1cccc3cccc-2c13
inactive: [1] | HGF (gene 3082) | [2] | [3] | [4] | [5] | [6] | [7] | [8] | [9]

CCOC(=O)[C@]1(c2ccccc2)Oc2ccccc2[C@@H]1N
active: [1] 77.3 µM | [2] 80.2 µM | [4] 91.6 µM | [5] 84.8 µM | [9] 93.6 µM
inactive: HGF (gene 3082) | [3] | [6] | [7] | [8]

O=[N+]([O-])C(Br)(CO)CO
inactive: [1] | HGF (gene 3082) | [2] | [3] | [4] | [5] | [6] | [7] | [8] | [9]

CN(C)[C@@H]1C(=O)C(C(N)=O)=C(O)[C@@]2(O)C(=O)C3=C(O)c4c(O)cccc4[C@@](C)(O)[C@H]3C[C@@H]12
inactive: [1] | HGF (gene 3082) | [2] | [3] | [4] | [5] | [6] | [7] | [8]

Nc1ccc([N+](=O)[O-])cc1
inactive: [1] | HGF (gene 3082) | [2] | [3] | [4] | [5] | [6] | [7] | [8] | [9]

c1ccc(N=Nc2ccccc2)cc1
inactive: [1] | HGF (gene 3082) | [3] | [4] | [5] | [6] | [7] | [8] | [9]

CNC(=O)Oc1cccc2c1OC(C)(C)C2
inactive: HGF (gene 3082) | [2] | [3] | [4] | [5] | [6] | [8] | [9]
active: [1] 38.8 µM

O=C(Oc1ccc(Br)cc1)N1CCN2CCC1CC2
inactive: [1] | HGF (gene 3082) | [2] | [3] | [4] | [5] | [6] | [9]

CCC12COCN1COC2
inactive: [1] | HGF (gene 3082) | [2] | [3] | [4] | [5] | [6] | [9]

O=[N+]([O-])c1ccc(Oc2ccc(Cl)cc2Cl)cc1
active: [2] 50 µM | [4] 50 µM | [8] 41.1 µM
inactive: [1] | HGF (gene 3082) | [3] | [5] | [6]

C[N+](C)(C)CC1CO1 (stereo not drawn)
inactive: [1] | HGF (gene 3082) | [2] | [3] | [4] | [5] | [6] | [8]

O=Cc1ccco1
inactive: [1] | HGF (gene 3082) | [2] | [3] | [4] | [5] | [6] | [8]

CCCCCCCCOC(=O)c1ccc(C(=O)OCCCCCCCC)c(C(=O)OCCCCCCCC)c1
inactive: [1] | HGF (gene 3082) | [2] | [3] | [5] | [6] | [8] | [9]

c1ccc(C2CO2)cc1 (stereo not drawn)
inactive: [1] | HGF (gene 3082) | [2] | [3] | [4] | [5] | [6] | [8]

CS(=O)(=O)NC(=O)c1cc(Oc2ccc(C(F)(F)F)cc2Cl)ccc1[N+](=O)[O-]
inactive: HGF (gene 3082) | [2] | [3] | [4] | [5] | [6] | [8] | [9]
active: [1] 7.76 µM

N#CC(Br)(Br)C(N)=O
inactive: [1] | HGF (gene 3082) | [2] | [3] | [4] | [5] | [6] | [8] | [9]

Oc1ccccc1Cl
inactive: [1] | HGF (gene 3082) | [2] | [3] | [4] | [5] | [6] | [8] | [9]

Clc1ccc(C(c2ccc(Cl)cc2)C(Cl)(Cl)Cl)cc1
active: [2] 50 µM
inactive: [1] | HGF (gene 3082) | [3] | [4] | [5] | [6] | [8] | [9]

CC(C)N(Cc1ccccc1)C(=O)C(C)(C)C
inactive: [1] | HGF (gene 3082) | [3] | [5] | [6] | [9]
active: [2] 25.6 µM

CC(C)(C)C(O)(CCc1ccc(Cl)cc1)Cn1cncn1 (stereo not drawn)
inactive: [5] | [6] | [8] | [9]
active: [1] 72.3 µM | HGF (gene 3082) 79.1 µM | [2] 50 µM | [3] 50 µM | [4] 50 µM

CCN(CC)N=O
inactive: [1] | HGF (gene 3082) | [2] | [3] | [4] | [5] | [6] | [8]

OCCCl
inactive: [1] | HGF (gene 3082) | [2] | [3] | [4] | [5] | [6] | [8] | [9]

COC(=O)c1ccccc1N
inactive: [1] | HGF (gene 3082) | [2] | [3] | [4] | [5] | [6] | [8]

CC(C)(C)OOC(C)(C)CCC(C)(C)OOC(C)(C)C
inactive: [1] | HGF (gene 3082) | [2] | [3] | [4] | [5] | [6] | [9]

Nc1cc(Cl)cc(C(=O)O)c1Cl
inactive: [1] | HGF (gene 3082) | [2] | [3] | [4] | [5] | [7] | [9]

CCCCCCCCn1sccc1=O
active: [1] 84.8 µM | HGF (gene 3082) 81.3 µM | [6] 99.3 µM
inactive: [2] | [3] | [4] | [5] | [8] | [9]

CCN(CC)CCO
inactive: [1] | HGF (gene 3082) | [2] | [3] | [4] | [5] | [6] | [8]

Cc1ccc([N+](=O)[O-])cc1
inactive: [1] | HGF (gene 3082) | [3] | [4] | [5] | [6] | [9]
active: [2] 17.8 µM

CCCCC(CC)COC(=O)c1ccc(C(=O)OCC(CC)CCCC)c(C(=O)OCC(CC)CCCC)c1 (stereo not drawn)
inactive: [1] | HGF (gene 3082) | [2] | [3] | [4] | [5] | [6] | [9]

CC(C)(OOC(C)(C)c1ccccc1)c1ccccc1
inactive: [1] | HGF (gene 3082) | [2] | [3] | [4] | [5] | [6] | [9]

CO[C@@H]1[C@H](OC(=O)NC(=O)CCl)CC[C@]2(CO2)[C@H]1[C@@]1(C)O[C@@H]1CC=C(C)C
active: [2] 3.17 µM
inactive: [1] | HGF (gene 3082) | [3] | [4] | [5] | [6] | [8] | [9]

CN(C)c1ccc(C(=O)c2ccc(N(C)C)cc2)cc1
inactive: [1] | HGF (gene 3082) | [2] | [3] | [4] | [5] | [6] | [9]

CN(C)c1ccccc1
inactive: [1] | HGF (gene 3082) | [2] | [3] | [4] | [5] | [6] | [8] | [9]

Reference: PubChem BioAssay (EPA / NIEHS)
